Assay results reported in PubChem BioAssay (NCI).
About 83,000 compounds went through this panel and 20% of them were active in at least one assay; those are over-represented in the sample as a whole.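 Compound tested at a single concentration for 48 hours in 96-well plates; a percent growth value below 10 was scored as active.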 Values without a mark were called inactive. The source made the active and inactive calls.

Experiments:
Experiment in all cases: NCI-60 one-dose screen, 48 h (100 = growth as untreated, 0 = no growth, -100 = all killed)
Conditions in all cases: 10 µM unless noted
NCI-H23 lung = system: NCI-H23 lung
NCI-H226 lung = system: NCI-H226 lung
HOP-62 NSCLC = system: HOP-62 NSCLC
NCI-H460 lung = system: NCI-H460 lung
NCI-H522 lung = system: NCI-H522 lung
A549/ATCC NSCLC = system: A549/ATCC NSCLC
786-0 renal = system: 786-0 renal
COLO 205 colon = system: COLO 205 colon
DU-145 prostate = system: DU-145 prostate
K-562 leukemia = system: K-562 leukemia
MALME-3M melanoma = system: MALME-3M melanoma
MDA-MB-231 breast = system: MDA-MB-231 breast
RXF 393 renal = system: RXF 393 renal
SF-268 CNS = system: SF-268 CNS
SF-539 CNS = system: SF-539 CNS
UACC-257 melanoma = system: UACC-257 melanoma
M14 melanoma = system: M14 melanoma
SF-295 CNS = system: SF-295 CNS
HCT-15 colon = system: HCT-15 colon
NCI-H322M lung = system: NCI-H322M lung

SMILES | growth (NCI-H23 lung) | growth (NCI-H226 lung) | growth (HOP-62 NSCLC) | growth (NCI-H460 lung) | growth (NCI-H522 lung) | growth (A549/ATCC NSCLC) | growth (786-0 renal) | growth (COLO 205 colon) | growth (DU-145 prostate) | growth (K-562 leukemia) | growth (MALME-3M melanoma) | growth (MDA-MB-231 breast) | growth (RXF 393 renal) | growth (SF-268 CNS) | growth (SF-539 CNS) | growth (UACC-257 melanoma) | growth (M14 melanoma) | growth (SF-295 CNS) | growth (HCT-15 colon) | growth (NCI-H322M lung)
S=C1SCN(Cc2ccccc2)CN1Cc1ccco1 | 94.1% | 111% | 85.3% | 105% | 4.84% (active) | 101% | 90.5% | 83.3% | 68.3% | 11.6% | 94% | 91.3% | 101% | 94.2% | 65.8% | 72.4% | 87.1% |  |  | 
O=C1/C(=C/c2ccc([N+](=O)[O-])o2)Oc2ccc(Br)cc21 | 74.1% | 98% | 94.3% | 107% | -66.1% (active) | 107% | 28.3% | 8.53% (active) | 72.1% | -1.79% (active) | -28.3% (active) | 42.8% | -29.6% (active) | 48.1% | 88% | 69.1% | 44.9% | 99.4% | 0.437% (active) | 
Cc1c(C(N)=O)sc2ncn(Cc3ccccc3)c(=O)c12 | 101% | 96.8% | 95.4% | 108% | 103% | 85.7% | 96.1% |  | 113% | 97.1% | 120% | 102% | 106% | 104% | 94.6% | 163% | 105% |  | 115% | 
O=C(Nc1ccc(Nc2ccncc2)cc1)c1ccc(Nc2ccnc3ccc([N+](=O)[O-])cc23)cc1[N+](=O)[O-] | 83% | 103% | 127% | 44.9% | 43.2% | 35.2% | 50.1% |  | 56.8% | 107% | -49.8% (active) | 94.9% | 35.9% | -11.6% (active) | 53.3% | 70.9% | 92.7% | 19.4% |  | 
COc1ccc(OC)c(/C=C/c2nc(=S)n(-c3ccc(Cl)cc3)[nH]2)c1 | 48.7% | 73.3% | 69.7% | 38.9% | 82.1% | 66.3% | 58.9% | 104% | 87.6% | 22.4% | 29.8% | 87.2% | 51.9% | 73.7% | 39.5% | 77.6% | 31% | 31.2% | 41.2% | 
Cn1c(=O)c2c(nc(Br)n2CCC(=O)Nc2ccc(F)cc2)n(C)c1=O | 101% | 101% | 92.4% | 109% | 87.9% | 85.2% | 100% | 112% | 118% | 97.5% | 105% | 102% | 118% | 111% | 98.7% |  | 96.3% | 104% | 108% | 
NC(=O)N/N=C/c1ccc(Br)o1 | 97.7% | 98.8% | 94.2% | 110% | 89.7% | 106% | 105% | 98.6% | 110% | 104% | 106% | 99% | 112% | 99.6% | 101% | 105% | 101% | 103% | 96.1% | 
C[C@]12C[C@H](O)[C@H]3[C@@H](CCC4=CC(=O)CC[C@@]43C)[C@@H]1CC[C@@H]2C(=O)CO | 11% | 79.5% | 102% | 103% | 16% |  | 101% | 96% | 108% | 66.7% | 95.3% | 80.5% |  | 98.8% | 89.3% |  | 107% | 126% | 92% | 
COc1cc(/C=C/C(=O)c2c(-c3ccc(F)cc3)nc3sc(C)nn23)cc(OC)c1OC | 51.4% | 38.9% | 9.53% (active) | 11.8% | -27% (active) | 12.2% | 24.6% | 33% | 0.196% (active) | 2.54% (active) |  | 7.91% (active) |  | 16.6% | 21.2% | 46.6% | 34.9% | 49.6% | 15.9% | 
COc1ccc2[nH]cc(/C=C3/C(=O)Nc4ccc(Cl)cc43)c2c1 | 37.8% | 60.1% | 64.8% | 46.1% | -7.27% (active) | 56.6% | 43.2% | 63.8% | 47.6% | 27.4% | 31.5% | 28.2% | 21.3% |  | 67.8% | 68.5% | 37.2% | 53.1% | 30.4% | 
Cc1cc(NCCCNc2ccnc3cc(Cl)ccc23)nc(N2CCN(C)CC2)n1 | 95.1% | 75.3% | 62.7% | 24.1% | 4.29% (active) | 70.5% | 78.7% | 48.1% | 78.2% | 8.07% (active) | 59.2% | 53.8% |  | 70.7% | -18.8% (active) | 50.4% | 25.7% | 61% | 43.6% | 
Cc1[nH]n(C(N)=S)c(=O)c1N=Nc1ccc(F)c(Cl)c1 | 102% | 87% | 92.1% | 114% | 94.6% | 106% | 95.6% |  | 100% | 95.3% | 110% | 89.1% | 131% | 92.2% | 108% | 124% | 100% | 103% | 104% | 
CC(C)[C@H]1CC[C@H]2[C@@H](CC[C@H]3[C@](C)(CN)CCC[C@]23C)C1 | 88.4% |  | 56.3% | -66.1% (active) | 80% | 87% | 72.9% | -82.6% (active) | 11.2% | 18.7% | 83% | 63.6% | 86.9% | 53.5% | 98.8% | 108% | 93% | 80.5% |  | 15.3%
N#Cc1cccc(/C=C(/C(=O)c2ccccc2)c2ccccc2)c1 | 81.2% | 71.7% | 94.5% | 77.5% | 57.8% | 62.8% | 76.2% | 96.8% | 37% | 1.89% (active) |  | 54.5% |  | 51.1% | 91.9% | 43.1% | 58.8% | 63.5% |  | 
CC1=CSC2=NCCN12 | 104% | 112% | 108% | 109% |  | 105% | 104% | 107% | 108% | 101% |  | 122% | 121% | 102% | 95.8% | 116% | 108% | 132% | 109% | 
O=C(Nc1nc(-c2ccc(Cl)cc2)cs1)c1cc(O)c(O)c(O)c1 | 42.2% | 74.9% | 38.6% | 10.2% | -34.9% (active) | 25.2% | 11.5% |  | 35.8% | 7.99% (active) |  | 36% |  | 26.7% | 5.36% (active) | 42.7% | 23.2% | 31.2% | 18.8% | 
O=C1OCC/C1=C\OCCCO/C=C1\CCOC1=O | 102% | 103% | 122% | 107% | 98.3% | 98.7% | 102% | 141% | 115% | 107% | 95.2% | 107% | 117% | 109% | 105% | 106% | 110% | 106% | 98.1% | 
Cc1c(C(N)=O)sc2c1C(=O)N(Cc1ccccc1)C1=NN=C(c3ccc(Cl)cc3)CN12 | 58.9% | 73.9% | 66.3% | 28% | 67.1% | 46% | 43% |  | 46.1% |  | 58.9% | 37.3% | 51.3% | 38.6% | 53.2% | 59.8% | 41.5% | 29.1% |  | 
